Laboratory results published in ChEMBL document CHEMBL3988442, “University of Dundee, Small-Polar-MMV Screening Library” (2021).
Hit rate of the full screen: of about 69,000 compounds, about 1,000 (1.4%) showed an effect of 50% or more. The sample holds strong results, similar compounds and a random draw of the others, so the mix is not that of the screen.

Tested on: Leishmania donovani
Experiment: Leishmania intramacrophage assay
Format: functional, organism-based
Design: scale not given: in the data most compounds retested in dose-response had high values

Question: Which “Percent Effect” value (30.3 µM, […]) does the source give for `COc1cc(N2CC[C@H](O)[C@@H]2Cc2ccccc2)ncn1` here?
Answer: 33.09%

Question: With `Cc1cc(C(=O)N2CC[C@@]3(C[C@@H](NS(C)(=O)=O)CCO3)C2)no1` as the molecule, how does the “Percent Effect” value (30.3 µM, […]) read?
Answer: 13.02%

Question: With `O=C(CCn1cncn1)NCCOc1cccc(Cl)c1` as the molecule, how does the “Percent Effect” value (30.3 µM, […]) read?
Answer: -12.3%

Question: Which “Percent Effect” value (30.3 µM, […]) does the source give for `Cc1c(C(C)NC2CCCC2)cnn1-c1ccc(F)cc1F` (centres undefined) here?
Answer: 6.771%

Question: For `Cc1c(C(C)NC2CCN(C(C)C)CC2)cnn1-c1ccc(F)cc1F` (centres undefined), which “Percent Effect” value (30.3 µM, […]) is on record?
Answer: 61.65%

Question: For `CC(=O)N1CCC(NC(C)c2cnn(-c3ccc(F)cc3F)c2C)CC1` (centres undefined), which “Percent Effect” value (30.3 µM, […]) is on record?
Answer: 3.786%

Question: With `CCN(CCOC)C(=O)c1ccc2c(c1)nc(N1CC[C@H](O)C1)n2C` as the molecule, how does the “Percent Effect” value (30.3 µM, […]) read?
Answer: 20.98%

Question: For `COc1c(CNCc2ccc3c(c2)OCCO3)c(C(C)C)nn1C`, which “Percent Effect” value (30 µM) is on record?
Answer: -2.541%

Question: For `CCc1nc(C)c(CN2CCN(c3ncnc4scc(C)c34)CC2)[nH]1`, which “Percent Effect” value (30.3 µM, […]) is on record?
Answer: -3.854%

Question: For `Cc1n[nH]c(CN2CCN(c3ncnc4scc(C)c34)CC2)c1Cl`, which “Percent Effect” value (30.3 µM, […]) is on record?
Answer: 71.39%

Question: With `CCc1nc(C)c(CN2CCN(c3ncnc4c(C)csc34)CC2)[nH]1` as the molecule, how does the “Percent Effect” value (30.3 µM, […]) read?
Answer: 24.01%

Question: For `Cc1ccccc1CCNC(=O)C1CC(=O)N(CC(F)(F)F)C1` (centres undefined), which “Percent Effect” value (30 µM, 30.03 µM) is on record?
Answer: 9.865%

Question: `O=C(NCCn1ccnc1)N1CCCC1c1ccc2c(c1)OCCO2` (centres undefined) was tested. Which “Percent Effect” value (30 µM) did it give?
Answer: 14.25%

Question: `CC(C)(C(=O)NCc1n[nH]c(=O)[nH]1)c1ccc(F)cc1` was tested. Which “Percent Effect” value (30.3 µM, […]) did it give?
Answer: 17.25%

Question: With `Cc1cc(=O)n2nc(Oc3ccc(Cl)c(C)c3)sc2n1` as the molecule, how does the “Percent Effect” value (30.3 µM, […]) read?
Answer: 74.91%

Question: How did the “Percent Effect” value (30.3 µM, […]) turn out when `Cc1cc(=O)n2nc(Oc3cc(Cl)cc(Cl)c3)sc2n1` was run?
Answer: -38.32%

Question: For `Cc1cc(=O)n2nc(Oc3ccc(F)c(F)c3)sc2n1`, which “Percent Effect” value (30.3 µM, […]) is on record?
Answer: -0.08982%

Question: How did the “Percent Effect” value (30.3 µM, […]) turn out when `COC(=O)NC1(C(=O)NCc2ccc(-c3ccn[nH]3)cc2)CCCC1` was run?
Answer: 3.496%

Question: For `CCNC(=O)c1sccc1N(C)S(=O)(=O)c1ccc(Cl)cc1`, which “Percent Effect” value (30.3 µM, […]) is on record?
Answer: 2.943%

Question: With `CNC(=O)c1sccc1N(C)S(=O)(=O)c1ccc(Cl)cc1` as the molecule, how does the “Percent Effect” value (30.3 µM, […]) read?
Answer: 77.15%

Question: With `CC(C)NC(=O)c1sccc1N(C)S(=O)(=O)c1ccc(Cl)cc1` as the molecule, how does the “Percent Effect” value (30 µM, 30.03 µM) read?
Answer: 7.242%

Question: Which “Percent Effect” value (30 µM, 30.03 µM) does the source give for `Cc1ccc(C(=O)NC(CN2CCCC2=O)c2ccccc2)c(=O)[nH]1` (centres undefined) here?
Answer: -14.78%

Question: How did the “Percent Effect” value (30.3 µM, […]) turn out when `Cc1ccc(C(=O)NCC(C)CN2CCCC2=O)c(=O)[nH]1` (centres undefined) was run?
Answer: 59.27%

Question: With `Cc1ccc(C(=O)NC(C)CN2CCCC2=O)c(=O)[nH]1` (centres undefined) as the molecule, how does the “Percent Effect” value (30 µM, 30.03 µM) read?
Answer: 6.193%

Question: For `Nc1nc(N)c2c(n1)OC1(CCCN(Cc3nccs3)CC1)C2` (centres undefined), which “Percent Effect” value (30.3 µM, […]) is on record?
Answer: 27.22%

Question: With `Cc1cc(CN(C)c2nc(-c3ccco3)nc3c2CCN(C)CC3)on1` as the molecule, how does the “Percent Effect” value (30.3 µM, […]) read?
Answer: -83.89%

Question: With `Cc1nonc1CN(C)c1nc(-c2ccco2)nc2c1CCN(C)CC2` as the molecule, how does the “Percent Effect” value (30.3 µM, […]) read?
Answer: 55.96%

Question: Which “Percent Effect” value (30.3 µM, […]) does the source give for `Cc1noc(CN(C)c2nc(-c3ccco3)nc3c2CCN(C)CC3)n1` here?
Answer: -34.19%

Question: With `Cc1cccc(CN2C(=O)CO[C@@H]3CN(Cc4cnn(C)c4)C[C@H]32)c1.O=C(O)C(F)(F)F.O=C(O)C(F)(F)F` as the molecule, how does the “Percent Effect” value (30.3 µM, […]) read?
Answer: 15.94%

Question: For `CC(C)(C)CNC(=O)c1ccc(C(=O)O)cn1`, which “Percent Effect” value (30.3 µM, […]) is on record?
Answer: -11.9%

Question: Which “Percent Effect” value (30.3 µM, […]) does the source give for `CC(C)(C)CNC(=O)c1ccc(C(=O)O)nc1` here?
Answer: 60.75%

Question: How did the “Percent Effect” value (30.3 µM, […]) turn out when `CC(C)(C)CNC(=O)c1ccc(C(=O)O)cc1` was run?
Answer: 40.51%

Question: With `Cc1ccc(-c2ncc(CN3CCOC(c4ccco4)C3)s2)o1` (centres undefined) as the molecule, how does the “Percent Effect” value (30.3 µM, […]) read?
Answer: -6.468%

Question: For `COC(=O)CCCN(C)C(c1cccnc1)c1ccc(F)cc1F` (centres undefined), which “Percent Effect” value (30.3 µM, […]) is on record?
Answer: 21.57%

Question: How did the “Percent Effect” value (30.3 µM, […]) turn out when `CC(C)N1CC(c2ncc(-c3ccc4c(c3)OCCO4)[nH]2)CC1=O` (centres undefined) was run?
Answer: 26.45%

Question: For `O[C@H]1[C@H](NCCc2ccccn2)c2ccccc2C12CCNCC2`, which “Percent Effect” value (30.3 µM, […]) is on record?
Answer: -16.64%

Question: With `Cc1ccc(CCN[C@@H]2c3ccccc3C3(CCNCC3)[C@H]2O)s1` as the molecule, how does the “Percent Effect” value (30.3 µM, […]) read?
Answer: 84.2%

Question: With `COc1ccccc1CCN[C@@H]1c2ccccc2C2(CCNCC2)[C@H]1O` as the molecule, how does the “Percent Effect” value (30.3 µM, […]) read?
Answer: 35.47%

Question: For `CNC(=O)[C@@H]1C[C@H]2CN(Cc3csc(C)n3)C[C@H]2N1C(C)C.O=C(O)C(F)(F)F.O=C(O)C(F)(F)F`, which “Percent Effect” value (30.3 µM, […]) is on record?
Answer: 29.27%

Question: With `CC(C)N1Cc2cccc(NCC(=O)N(C)C3CCCCC3)c2C1` as the molecule, how does the “Percent Effect” value (30.3 µM, […]) read?
Answer: 17.74%

Question: For `CC(C)N1Cc2cccc(NCC(=O)N(C)C)c2C1`, which “Percent Effect” value (30.3 µM, […]) is on record?
Answer: 62.8%

Question: How did the “Percent Effect” value (30.3 µM, […]) turn out when `CC(C)C(C)N1Cc2cccc(NCC(=O)N(C)C)c2C1` (centres undefined) was run?
Answer: 29.96%

Question: `Cc1cc(NC(=O)NCC2COc3ccccc3C2)no1` (centres undefined) was tested. Which “Percent Effect” value (30 µM) did it give?
Answer: -28.91%

Question: How did the “Percent Effect” value (30.3 µM, […]) turn out when `Cc1cccc(CN2CCO[C@H]3[C@@H](OCc4ccncc4)CC[C@@H]32)n1.O=C(O)C(F)(F)F.O=C(O)C(F)(F)F.O=C(O)C(F)(F)F` was run?
Answer: 12.49%

Question: With `COc1ccc(CN2CCO[C@H]3[C@H](OCc4ccncc4)CC[C@@H]32)cc1.O=C(O)C(F)(F)F.O=C(O)C(F)(F)F` as the molecule, how does the “Percent Effect” value (30.3 µM, […]) read?
Answer: 60.6%

Question: Which “Percent Effect” value (30 µM, 30.03 µM) does the source give for `Fc1ccccc1CN1C[C@@H](OCc2ccncc2)[C@H]2OCCC[C@H]21.O=C(O)C(F)(F)F.O=C(O)C(F)(F)F` here?
Answer: 54.27%

Question: With `CN(C)C(=O)CO[C@@H]1CN(Cc2ccccc2F)[C@@H]2CCCO[C@@H]21.O=C(O)C(F)(F)F` as the molecule, how does the “Percent Effect” value (30.3 µM, […]) read?
Answer: 10.19%

Question: For `Fc1ccc(CN2CCO[C@H]3[C@H](OCc4ccncc4)CC[C@@H]32)cc1.O=C(O)C(F)(F)F.O=C(O)C(F)(F)F`, which “Percent Effect” value (30.3 µM, […]) is on record?
Answer: 43.4%

Question: `Fc1ccccc1CN1C[C@H](OCC2CCOCC2)[C@H]2OCCC[C@H]21.O=C(O)C(F)(F)F` was tested. Which “Percent Effect” value (30.3 µM, […]) did it give?
Answer: -19.24%
